EP2 antag – EP2 receptor (human) inhibition. P43116. C6 glioma cells expressing human EP2, cAMP TR-FRET; cells stimulated with saturating PGE2. inhibition, % at 25 µM. 0.52% of 260,000 active. AID 1422;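 active = percent inhibition above 40 after rounding to a whole number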;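 also: rat C6 glioma host cells with rolipram phosphodiesterase inhibitor present; the protocol text gives 20 µM as final concentration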
SKN-1 block – C. elegans SKN-1 inhibition. 0.49% of 360,000 active. AID 624304. C. elegans VP596 Pgst-4::GFP/RFP ratio, acrylamide-induced, 24 h. inhibition, % at 21.8 µM;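 active = interference check ratio from 0.5 to 1.5 plus GFP to RFP signal ratio inhibition reaching or exceeding a fixed threshold, cut at about 30% in these data, passing the limit was not always enough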
PG9 Ab binder – PG9 antibody binding by small molecule; TR-FRET gp120-PG9 antibody binding; inhibition, % at 6.7 µM; 0.43% of 360,000 active; in the data active = inhibition above about 8.5%
EP2 mod – modulators of human EP2 prostaglandin E2 receptor. P43116. EP2-expressing cells, cAMP HTRF FRET, PGE2 co-stimulation. induction, % at 25 µM. 0.83% of 260,000 active;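 active = compounds whose cAMP rise, as percent of the full-agonist control response, exceeds 60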;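 also: rat C6 glioma line stably carrying human EP2 under a CMV promoter; the protocol text gives 20 µM as final concentration; 100% = response of wells given 1 µM PGE2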
NR1D1 modulator – modulators of human Rev-erb alpha DNA binding. P20393. Rev-erbα–FITC-DNA binding, fluorescence polarization, 90 min. activity, % at 10 µM. 0.79% of 370,000 active. AID 1259318;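 active = activity above about 14%, limit read from the data; passing the limit was not always enough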;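 also: 0% = DMSO wells with 35 nM protein and 100% = DMSO wells with 750 nM protein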
Target sequence (P20393 whole entry, looked up): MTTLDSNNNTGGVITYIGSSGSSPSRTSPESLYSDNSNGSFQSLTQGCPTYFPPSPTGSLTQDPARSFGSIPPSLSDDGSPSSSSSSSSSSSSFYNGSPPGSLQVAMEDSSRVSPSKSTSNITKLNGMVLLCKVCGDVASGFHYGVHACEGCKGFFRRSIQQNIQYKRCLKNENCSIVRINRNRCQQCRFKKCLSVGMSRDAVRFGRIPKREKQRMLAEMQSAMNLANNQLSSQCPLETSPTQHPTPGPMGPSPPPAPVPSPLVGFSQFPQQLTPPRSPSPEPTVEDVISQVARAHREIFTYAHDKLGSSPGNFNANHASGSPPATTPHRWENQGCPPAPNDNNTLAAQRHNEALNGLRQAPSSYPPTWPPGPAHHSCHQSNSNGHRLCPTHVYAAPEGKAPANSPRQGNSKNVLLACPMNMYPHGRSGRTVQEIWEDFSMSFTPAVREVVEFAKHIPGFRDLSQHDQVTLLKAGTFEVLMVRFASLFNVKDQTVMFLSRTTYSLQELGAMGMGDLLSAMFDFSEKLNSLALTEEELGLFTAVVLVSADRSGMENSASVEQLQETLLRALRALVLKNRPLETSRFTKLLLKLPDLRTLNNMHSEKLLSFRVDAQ
RAM network inh – blocks the yeast RAM network; S. cerevisiae dse1pr::URA3 reporter, 5-FOA growth OD615, 2 d; analog-sensitive cbk1-as2 kinase mutant strain; inhibition, % at 50 µM; AID 868; 1.8% of 190,000 active;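 active = inhibition above a set limit, 3 SD over mean compound inhibition, cut at about 8.4% in these data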;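 also: 0% = DMSO-only wells with no growth and 100% = 10 µM 1-NA-PP1 full growth; inhibition rescues growth on 5-FOA so higher OD means more RAM inhibition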
EP2 cAMP induct – human EP2 receptor cAMP induction, negative in counter-screens. shares compounds with EP2 mod. C6 glioma EP2 cells, cAMP HTRF induction; plus low (about EC15) PGE2 agonist. calls only at 20 µM (by protocol). 47% of 1,300 active;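 active = cAMP induction above 50% in the main assay while under 30% in all four parallel counter assays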;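 also: rat C6 glioma cells stably expressing human EP2 receptor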
* = called active by the depositor; ! = not active in a repeat. Rows were chosen to be rich in hits. Some 2.9% of all compounds tested hit in one or more screens of this group.

Results for CCOc1nc(-c2ccc(C)cc2)ccc1-c1noc(COC)n1 ?
EP2 antag: 10.0; SKN-1 block: 6.3; PG9 Ab binder: -0.7; EP2 mod: 42.8; NR1D1 modulator: -5.6; RAM network inh: 7.9

What do the screens show for `CCOC(=O)N1CCN(S(=O)(=O)c2ccc(C(=O)Nc3nc4ccc(F)cc4s3)cc2)CC1`?
SKN-1 block: 9.6; PG9 Ab binder: -0.4; EP2 mod: -18.2; RAM network inh: 3.1

How did C=CCN1C2CCCC1CC(NC(=O)Nc1cccc(F)c1)C2 (stereo not drawn) do in these assays?
EP2 antag: 9.0; EP2 mod: -127.8

How did C=CCn1c(-c2oc3nc(-c4ccccc4)cc(-c4ccccc4)c3c2N)n[nH]c1=S do in these assays?
EP2 antag: 3.6; SKN-1 block: -1.8; PG9 Ab binder: 0.9; EP2 mod: 61.1*; NR1D1 modulator: -2.1; RAM network inh: 2.9; EP2 cAMP induct: inactive

Results for CCC(=O)N1CCN(c2ccc(NC(=O)CSc3ccc(Cl)cc3)cc2)CC1 ?
EP2 antag: 8.9; EP2 mod: -17.2

What do the screens show for `O=C(N/N=C/c1ccc[nH]1)c1ccccc1OCc1ccccc1Cl`?
EP2 antag: 8.5; SKN-1 block: 17.6; PG9 Ab binder: 0.4; EP2 mod: 65.8*; NR1D1 modulator: -7.7; RAM network inh: 1.7; EP2 cAMP induct: active

What do the screens show for `CCOc1ccc(-c2nn3c(-c4ccccc4)nnc3s2)cc1`?
EP2 antag: 11.3; SKN-1 block: -4.5; PG9 Ab binder: -0.4; EP2 mod: 65.3*; NR1D1 modulator: -9.6; RAM network inh: 4.8; EP2 cAMP induct: active

How did COc1ccc(OC)c(C(=O)c2ccc(C(=O)c3cc(OC)ccc3OC)cc2)c1 do in these assays?
EP2 antag: 6.8; SKN-1 block: 3.7; PG9 Ab binder: -1.6; EP2 mod: 28.2; NR1D1 modulator: 0.9; RAM network inh: 5.2

What do the screens show for `Cc1onc(-c2ccccc2)c1C(=O)N(CC#N)CC#N`?
EP2 antag: 9.2; EP2 mod: -13.2

What do the screens show for `COc1cc(/C=C/C(=O)N2CCN(c3ccccc3F)CC2)cc(OC)c1OC`?
EP2 antag: 13.7; EP2 mod: -81.7

How did COCC(=O)Nc1sc2c(c1C(=O)OC)CCC(C)C2 (stereo not drawn) do in these assays?
EP2 antag: 8.2; SKN-1 block: 14.7; PG9 Ab binder: 2.0; EP2 mod: 70.3*!; NR1D1 modulator: 0.7; RAM network inh: 1.2; EP2 cAMP induct: inactive

What do the screens show for `Cc1nc(SCc2ccccc2)c2oc3ccccc3c2n1`?
EP2 antag: 8.9; SKN-1 block: 5.3; PG9 Ab binder: 0.1; EP2 mod: 2.5; NR1D1 modulator: 2.4

Results for O=C1COc2ccccc2N1Cc1ccccc1Cl ?
EP2 antag: 7.1; SKN-1 block: -7.1; PG9 Ab binder: -2.1; EP2 mod: 68.4*; NR1D1 modulator: 1.5; RAM network inh: 2.4; EP2 cAMP induct: inactive

How did CC(=O)NCCNc1nc2c(c(=O)n(C)c(=O)n2C)n1Cc1c(Cl)cccc1Cl do in these assays?
EP2 antag: 7.3; EP2 mod: -9.5

What do the screens show for `O=S(=O)(c1ccccc1)c1nc(-c2ccco2)oc1N1CCCCCC1`?
EP2 antag: 14.8; SKN-1 block: 19.5; PG9 Ab binder: -1.2; EP2 mod: 68.2*; NR1D1 modulator: -1.6; RAM network inh: 0.5; EP2 cAMP induct: inactive

How did COC(=O)c1c(NC(=S)NN2CCOCC2)sc2c1CCCC2 do in these assays?
EP2 antag: 4.2; SKN-1 block: 14.7; PG9 Ab binder: 0.9; EP2 mod: 46.5; NR1D1 modulator: 1.9; RAM network inh: 3.4; EP2 cAMP induct: inactive

What do the screens show for `COC(=O)NC1(C(F)(F)F)C(=O)NC(C)=C1C(=O)OC` (stereo not drawn)?
EP2 antag: 10.5; SKN-1 block: 15.4; PG9 Ab binder: -2.1; EP2 mod: 70.7*; NR1D1 modulator: 0.7; RAM network inh: 1.2; EP2 cAMP induct: inactive

Compound activity: PubChem, several laboratories
